Screening data (PubChem)
Sfp inh = inhibitors of Bacillus subtilis Sfp phosphopantetheinyl transferase | Q9F4F7 | Biochemical Sfp PPTase activity, qHTS | Potency, µM, without a hit: largest response in the series, negative = inhibition, usual class: inhibitors | actives 3.5% (n = 310,000) | AID 1490;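 note: the enzyme is Sfp with the accession as filed and its product quenches rhodamine fluorescence; 0% = enzyme reaction without inhibitor and -100% = no enzyme wells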
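With Hepes-Na pH 7.6 buffer containing 10 mM MgCl2, Sfp (15 nM) modified BHQ-2-YbbR (12.5 uM) using rhodamine-CoA (5 uM). Two reads 30 minutes apart at 525/598 nm yielded each well's rate.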
G9a block = G9a (human) methyltransferase inhibition | actives 8.8% (n = 350,000) | Q96KQ7 | G9a H3K9 monomethylation, AlphaScreen, 2 h | AID 504332 | Potency, µM (titrated, usually from 102 µM), inactives show top-dose activity, negative = inhibition, most hits filed as inhibitors; note: % is set by controls: 0 for no effect and ±100 for the full control effect; nearly all actives have a fitted effect of over 75% in size
Target sequence (Q96KQ7 913-1193 limits assumed): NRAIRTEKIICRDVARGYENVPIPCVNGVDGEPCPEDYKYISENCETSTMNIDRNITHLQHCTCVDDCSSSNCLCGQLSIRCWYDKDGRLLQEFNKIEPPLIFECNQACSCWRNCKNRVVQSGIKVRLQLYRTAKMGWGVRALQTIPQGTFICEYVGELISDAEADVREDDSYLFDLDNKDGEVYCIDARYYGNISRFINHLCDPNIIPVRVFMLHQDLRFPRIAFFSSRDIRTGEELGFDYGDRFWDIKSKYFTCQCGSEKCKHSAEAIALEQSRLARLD
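Methyltransferase reactions run at room temperature for 2 h (20 nM enzyme, 500 nM biotin-H3K9 peptide, 20 uM SAM) after a 15 min compound preincubation; product detected by AlphaScreen beads and anti-H3K9me1 antibody.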
HP1b chromo inh = blocks HP1-beta chromodomain binding to methylated histone tails; AlphaScreen HP1-beta / biotin-H3K9me3 peptide binding; actives 0.56% (n = 390,000); Potency, µM (doses to about 114 µM), for inactives: at the highest dose activity change, negative = inhibition, hits mostly inhibitors; note: nearly all actives have a fitted effect of over 70% in size
Target sequence (P83916 whole entry, looked up): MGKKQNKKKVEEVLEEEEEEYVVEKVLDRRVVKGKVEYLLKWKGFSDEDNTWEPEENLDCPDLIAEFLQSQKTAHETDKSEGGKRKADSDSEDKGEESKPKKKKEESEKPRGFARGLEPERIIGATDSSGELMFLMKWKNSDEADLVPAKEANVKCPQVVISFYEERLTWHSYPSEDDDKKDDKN
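Compound inhibition of the preformed complex between 50 nM HP1-beta and 50 nM biotinylated H3K9me3 peptide was read by AlphaScreen. Buffer was PBS pH 7.4 with 0.01% Tween-20. Incubations ran 30 min at room temperature, with 10 ug/mL donor/acceptor beads.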
L3MBTL1 block = L3MBTL1 (human) inhibition; actives 0.66% (n = 230,000); Potency, µM (titrated, usually from 57.1 µM), for inactives: at the top dose activity, negative = inhibition, actives largely listed as inhibitors; Q9Y468; AlphaScreen L3MBTL1–H3K9me1 peptide binding; note: % is set by controls: 0 for no effect and ±100 for the full control effect; nearly all actives have a fitted effect of over 60% in size
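Displacement of a biotinylated histone H3(1-15) peptide monomethylated at Lys9 (75 nM) from L3MBTL1 (50 nM) was measured by AlphaScreen after a 30 min room-temperature compound incubation; cefsulodin titration served as intraplate control.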
BAZ2B block = BAZ2B (human) inhibition; AID 504333; Potency, µM (highest dose often 114 µM), for inactives: at the top dose activity change, negative = inhibition, actives largely listed as inhibitors; Q9UIF8; AlphaScreen BAZ2B-H3K14Ac peptide displacement; actives 4.4% (n = 360,000); note: % is set by controls: 0 for no effect and ±100 for the full control effect; nearly all actives have a fitted effect of over 60% in size
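AlphaScreen displacement: compounds (up to 110uM) incubated 30 min at room temperature with a preformed 50 nM BAZ2B/50 nM biotinylated H3K14Ac peptide complex in PBS pH 7.4 with Tween-20. Donor and acceptor beads at 10 ug/mL final added, 20 min light-protected before reading.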
JMJD2A Tudor = inhibitors of human JMJD2A Tudor domain | Potency, µM (doses to about 114 µM), for the others: at the highest dose activity change, negative = inhibition, most hits filed as inhibitors | AlphaScreen JMJD2A-Tudor / H3K4me3 peptide binding | actives 4.4% (n = 390,000); note: % is set by controls: 0 for no effect and ±100 for the full control effect; nearly all actives have a fitted effect of over 50% in size
* hit, by the source's call; ? = inconclusive; / = no result given; [ ] = another dose, or the depositor's remark. Only some compounds are listed: those with a hit (about 12% of all), similar ones and a draw of the others. Calls come from the whole dose curve; as a rule, active = well fitted curve in the direction sought with a large enough effect; inconclusive = small, poorly fitted or top-dose-only effect, or another doubt; inactive = no such curve, though single readings can be large; an effect the other way counts as inactive or inconclusive. Potency is the fitted concentration of half-maximal effect.

SMILES | Sfp inh | G9a block | HP1b chromo inh | L3MBTL1 block | BAZ2B block | JMJD2A Tudor
O=C(COCc1cc(-c2cccs2)on1)Nc1ccc(OC(F)(F)F)cc1 | / | 14%[59 µM] | 14% | / | 5% | -5%
Cc1ccc(-c2csc(N(CCO)CCCn3c(C(F)(F)F)nc4ccccc43)n2)cc1 | -22% | 45µM* | 5% | -20% | ? | -34%
C=CCOc1ccc(/C=C2\SC(N3CCCCC3)=NC2=O)cc1 | 21% | 14% | 57% | -7% | 3% | -21%
Cc1cc(C)n(C(=O)/C=C/c2cccs2)n1 | -4% | -7%[12.7 µM] | 80% | 25% | 56µM* | 27%
O=C(CSc1nnc(-c2ccc(Br)o2)n1Cc1ccccc1)c1ccccc1F | 35µM* | 4.5µM* | 19% | -22% | ? | ?
CCN(CC)c1ccc(NC(=O)c2ccccc2OCC(=O)OC)cc1 | -7% | / | ? | -23% | 32µM* | 20µM*
Cc1ccc(-n2c(-c3nn(C)cc3Cl)n[nH]c2=S)cc1 | 13µM* | 3.2µM* | 27% | -6% | 2% | 8.9µM*
Cn1cc(C(=O)N2CCN(c3cccc(C(F)(F)F)c3)CC2)c2c3ccccc3n(C)c2c1=O | / | -33%[59 µM] | 17% | / | -28% | -25%
COc1ccc2nc(SCC(=O)N(C)C3CCCCC3)[nH]c2c1 | / | 1%[59 µM] | 15% | 2% | 8% | -12%
CCOC(=O)C1CCN(Cc2cn[nH]c2-c2ccccc2)CC1 | -15% | 7.9µM* | ? | 0% | ? | 3.2µM*
COc1ccc2c(c1)[nH]c1c(=O)n(CCCn3ccnc3)cnc12 | 1% | 31%[12.7 µM] | 37% | / | -9% | -16%
O=Cc1ccc(O)c2ncccc12 | 25% | ? | 81% | 4µM* | 1.3µM* | 2.8µM*
Cc1nc2ccc(NS(=O)(=O)c3ccc4c(c3)OCCO4)cc2s1 | 7% | 0%[12.7 µM] | 30% | / | -15% | -4%
Cc1ccc(NC(=O)CSc2nnc(-c3cccs3)n2Cc2ccco2)cc1 | 8% | / | -8% | -10% | ? | ?
Cc1ccc(NC(N)=S)cc1C | 19% | 13%[59 µM] | 40% | 1% | 6% | -6%[57.1 µM]
Cc1ccccc1N(C)C1=N[S+](=O)([O-])c2ccccc21 | / | / | / | / | / | -20%
CC(=O)Nc1ccc(NS(=O)(=O)c2ccc3c(c2)n(C)c(=O)n3C)cc1 | 8% | 3% | 49% | 5% | 79µM* | -8%
CC1CCN(C(=S)NC(=O)c2ccccc2)CC1 | -2% | -71% | 28% | / | -29% | -19%
O=C(COC(=O)C12CC3CC(CC(Br)(C3)C1)C2)NCc1ccco1 | / | / | 13% | / | / | -5%
Cc1cc(=O)[nH]c(SCC(=O)N2C(C)CCCC2C)n1 (stereo not given) | 14% | 7% | 20% | / | -4% | -14%
COc1cccc(/C=N/n2c(C3CCCCC3)n[nH]c2=S)c1OC | -3% | ? | 36% | / | 6% | ?
COc1cccc(Cn2c(=O)c(-c3cccs3)nc3cnc(Nc4cccc(OC)c4)nc32)c1 | 14% | 5%[12.7 µM] | / | / | / | /
Oc1c(Br)cc(/C=N/n2c(-c3ccccc3)n[nH]c2=S)cc1Br | -19% | 1.3µM* | 5% | 2% | ? | 3.2µM*
COc1ccc(NC(C)=O)cc1NC(C)C(=O)Nc1cccc2ccccc12 (stereo not given) | -2% | 50µM* | 19% | / | -32% | -32%
Cc1ccc(CN(C(=O)c2ccc(Cl)c([N+](=O)[O-])c2)C2CCS(=O)(=O)C2)o1 (stereo not given) | 17% | 25% | 3% | / | -22%[57.1 µM] | ?
SMILES | Sfp inh | G9a block | HP1b chromo inh | L3MBTL1 block | BAZ2B block | JMJD2A Tudor
CCCN1C(=O)/C(=C/c2ccc(C)o2)SC1=Nc1ccc(OCC)cc1 | 7.9µM* | ? | -14% | -14% | ? | ?
Cc1ccc(SCCc2cc[n+](CC(=O)c3ccccc3)cc2)cc1 | -1% | ? | 16% | 5% | -6% | 2%
COc1cccc(N=c2oc3cc(O)ccc3cc2C(=O)NCC2CCCO2)c1 (stereo not given) | -14% | -10% | 8% | -20% | 35µM* | -35%
O=C1c2ccccc2-c2onc3c(N4CCN(C5CCCCC5)CC4)cc(NCCO)c1c23 | / | -43%[59 µM] | ? | / | 32µM* | ?
N#Cc1c(NC(=S)NC(=O)c2ccccc2)sc2c1CCCC2 | ? | 8.9µM* | 8% | -6% | 5% | ?
O=C(CN1CCN(C(=O)c2ccccc2)CC1)Nc1cccc(S(=O)(=O)N2CCCC2)c1 | / | ? | 22% | 3% | 11% | -17%
CN(C(=O)c1ccccc1C(=O)OCC(=O)Nc1cccc(Br)c1)c1ccccc1 | / | 12%[59 µM] | 31% | 1% | 12% | -11%
CN(C)c1ccc(/C=C(\NC(=O)c2ccccc2)C(=O)NCCCn2ccnc2)cc1 | 4% | 50µM* | -26% | / | 28µM* | 50µM*
O=C(/C=C/c1ccco1)NCCc1ccccc1 | -21% | 45µM* | 1% | / | -9% | -17%
CN(C)C(=O)c1ccc(-c2cncnc2NCc2cccs2)cc1 | 50µM* | / | / | / | / | /
CCCCOC(=O)c1ccc(NC(=O)CSc2nc3c(c(=O)[nH]2)CCCC3)cc1 | / | ? | 10% | / | -14% | -10%
Oc1ccccc1/C=N/n1cnn(Cc2ccccc2Cl)c1=S | ? | 3.5µM* | 2% | -2% | -20% | 18µM*
O=C(CNS(=O)(=O)c1ccc(Br)s1)NCCc1ccc(Cl)cc1 | 11% | 33% | 25% | / | 23% | -7%
Cn1cc(Cl)c(-c2n[nH]c(=S)n2-c2ccccc2)n1 | -8% | 8.9µM* | 36% | 2% | -1% | 6.3µM*
COc1ccc2c3c(ccc2c1)C(=O)/C(=C/O)CC3 | / | / | 35µM* | / | / | 7.9µM*
CCN1CCc2nc(N)oc2CC1 | 2% | 24µM* | 47% | -19% | 6% | -8%
Cc1cccc(C(=O)N(CC(=O)Nc2sc(C)c(C)c2C(N)=O)C2CCCC2)c1 | 5% | -10%[59 µM] | 1% | / | -26% | -31%
COc1ccccc1N1CCN(C2CCN(S(=O)(=O)c3ccc(NC(C)=O)cc3)CC2)CC1 | 13% | -4% | 14% | 0% | -4% | -8%
COc1ccc(C[C@@H]2CN3C(=NC[C@@H]3C)N2C[C@H](C)NC(=O)CCC2CCCCC2)cc1 | 50µM* | ? | 25% | 0% | -9% | -26%
Cc1ccccc1CN1C(=O)C(O)(CC(=O)c2cccc(Br)c2)c2ccccc21 (stereo not given) | / | 13%[59 µM] | 39% | / | 1% | -32%
CCCCC(=O)NC(=S)Nc1c(C)cc(Br)cc1C | 35µM* | 10µM* | 26% | -1% | -22% | ?
CC[C@H](C)[C@H](NC(=O)[C@H](Cc1ccc(O)cc1)NC(=O)[C@H](Cc1cnc[nH]1)NC(=O)[C@H](CCCNC(=N)N)NC(=O)[C@H](CC(C)C)NC(=O)[C@H](C)NC(=O)[C@H](CO)NC(=O)[C@H](Cc1ccc(O)cc1)NC(=O)[C@H](Cc1ccc(O)cc1)NC(=O)[C@H](CCCNC(=N)N)NC(=O)[C@H](C)NC(=O)[C@H](CC(C)C)NC(=O)[C@H](CC(=O)O)NC(=O)[C@H](CCC(=O)O)NC(=O)[C@H](C)NC(=O)[C@@H]1CCCN1C(=O)[C@H](C)NC(=O)[C@H](CC(=O)O)NC(=O)[C@H](CCC(=O)O)NC(=O)CNC(=O)[C@@H]1CCCN1C(=O)[C@H](CC(N)=O)NC(=O)[C@H](CC(=O)O)NC(=O)[C@@H]1CCCN1C(=O)[C@H](CCCCN)NC(=O)[C@H](CO)NC(=O)[C@@H]1CCCN1C(=O)[C@@H](N)Cc1ccc(O)cc1)C(=O)N[C@@H](CC(N)=O)C(=O)N[C@@H](CC(C)C)C(=O)N[C@@H](CC(C)C)C(=O)N[C@H](C(=O)N[C@@H](CCCNC(=N)N)C(=O)N1CCC[C@H]1C(=O)N[C@@H](CCCNC(=N)N)C(=O)N[C@@H](Cc1ccc(O)cc1)C(N)=O)[C@@H](C)O | -18% | / | / | / | / | /
Nc1nc2ccccc2n1CCOc1ccc(F)cc1 | -2% | / | 29% | 7% | -11% | -1%
